Compound activity from PubChem.
Vaccinia Venus: qHTS for Stage-Specific Inhibitors of Vaccinia Orthopoxvirus: Venus Reporter Primary qHTS | Vaccinia virus Venus reporter expression, fluorescence | AID 720580, 2013 | Potency, µM (doses to about 36.5 µM), for the others: at the top dose activity change, negative = inhibition, actives largely listed as inhibitors | 0.46% of 330,000 active; calls by dose curve; tested in A549 cells; note: potency is the fitted concentration of half-maximal effect; nearly all actives have a fitted effect of over 30% in size
HCV inhibitor: qHTS Assay for Inhibitors of Hepatitis C Virus (HCV); Huh7.5.1 HCVcc-Cre infection, luciferase reporter, 44 h; Potency, µM (doses to about 41.8 µM), for the others: at the highest dose activity change, negative = inhibition, actives largely listed as inhibitors; 3.4% of 340,000 active; AID 651820, 2012; active = well fitted inhibition curve with a large enough effect; inconclusive = small, poorly fitted or top-dose-only effect, or another doubt; inactive = no such curve, though single readings can be large or run the other way; note: potency is the fitted concentration of half-maximal effect
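Reporter virus HCVcc-Cre (~0.5 moi) infects cells exposed to compound; seeding density 1,000 cells/well with 4 h settling beforehand. Luminescence, 15 sec read, taken 44 h post-infection following a 15 min RT substrate incubation.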
Lassa entry inh: qHTS for Inhibitors of binding or entry into cells for Lassa Virus. Potency, µM (doses to about 37.9 µM), without a hit: top-dose activity change, negative = inhibition, actives largely listed as inhibitors. AID 540256, 2011. 1.2% of 300,000 active. Lassa virus pseudotype entry inhibition, cell reporter; calls by dose curve; tested in HEK293 cells; note: potency is the fitted concentration of half-maximal effect; nearly all actives have a fitted effect of over 50% in size
HCMV inh: qHTS Assay for inhibitors of the human cytomegalovirus (HCMV); activity change, negative = inhibition, % at 57.5 µM; AID 1259415, 2018; 4.5% of 410,000 active; HFF cells, HCMV-luciferase reporter, 72 h; active compounds read low; in the data active = activity change below about -60%; inconclusive = no clear call, values can overlap the other calls; inactive = above about -39%
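Steps: HFFs plated, 16 h 37C; compounds added; HCMV-luciferase added to MOI 1 PFU/cell; 72 h 37C; OneGlo reagent, 5 min room temperature; luminescence read, normalized to controls.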
MARV entry inh: qHTS for inhibitors of binding or entry into cells for Marburg Virus; Marburg virus pseudotyped entry inhibition, cell reporter; Potency, µM (series often up to 37.8 µM), for the others: top-dose activity change, negative = inhibition, actives largely listed as inhibitors; 1.8% of 300,000 active; AID 540276, 2011; calls by dose curve; tested in HEK293 cells; note: potency is the fitted concentration of half-maximal effect
Vaccinia mCherry: qHTS for Stage-Specific Inhibitors of Vaccinia Orthopoxvirus: mCherry Reporter Primary qHTS; Vaccinia virus mCherry reporter infection, fluorescence; Potency, µM (top dose mostly 36.5 µM), without a hit: at the top dose activity change, negative = inhibition, hits mostly inhibitors; 0.63% of 310,000 active; calls by dose curve; tested in A549 cells; note: potency is the fitted concentration of half-maximal effect; nearly all actives have a fitted effect of over 35% in size
* marks the source's active call; other numbers are inactive results; i = inactive; ? = inconclusive; . = not tested or not shown; ! = not confirmed by another sample; [ ] = remark or other dose. Only some compounds are listed: those with a hit (about 7.8% of all), similar ones and a draw of the others. % is set by controls: 0 for no effect and ±100 for the full control effect.

SMILES | Vaccinia Venus | HCV inhibitor | Lassa entry inh | HCMV inh | MARV entry inh | Vaccinia mCherry
O=C(c1ccccc1)N1CCN(c2nc3ccc([N+](=O)[O-])cc3s2)CC1 | ? | ? | . | -66.6* | . | -15.7%
CCCSc1ccc2nc(-c3ccccc3)cn2c1 | -14.5% | ? | 2.24µM* | -63.8* | ? | -21.3%
CC(=O)c1c2c3c(cccc3n(C)c1=O)C(=O)c1ccccc1-2 | . | 2.5% | . | . | . | .
CC(/C=N/c1ccccn1)=N\c1ccccn1 | . | . | . | -20.1 | . | .
O=C(c1ccc2c(c1)OCO2)N1CCC2(CC1)Oc1ccc(F)cc1C(=O)C21CC(c2ccc(Cl)cc2)=NO1 (stereo not drawn) | -20.1% | 10µM* | . | 0.0 | . | i
CCOCCCNC(=O)c1cnc2sc(N3CCCCC3)nn2c1=O | -5.5% | . | -2.8%[46.1 µM] | 2.6 | . | 10.6%
Cc1ccc(C)c(-c2cc(C(=O)Nc3cccnc3)c3ccccc3n2)c1 | -2.1% | . | -6.2% | -6.6 | 11.2µM* | i
c1ccc(CNc2nc(NCc3ccccc3)c3ccccc3n2)cc1 | -12.7%[7.34 µM] | ? | 10µM* | . | ? | -13.3%[7.34 µM]
COc1cc(C=C2CCCC(=Cc3ccc(OCC4CO4)c(OC)c3)C2=O)ccc1OCC1CO1 (stereo not drawn) | ? | . | . | -67.9* | . | ?
CS(=O)(=O)c1ccc(S(=O)CC(=O)Oc2ccc(Cl)cc2)c([N+](=O)[O-])c1 (stereo not drawn) | -10.1% | ? | ? | . | 11.2µM* | ?
COc1ccc(NC(=O)N2C[C@H]3[C@@H](c4ccccc42)[C@@H](CO)N3C(=O)C2CC2)cc1 | . | . | . | 11.9 | . | .
CS(=O)(=O)c1nc(-c2ccccc2)cc(C(F)(F)F)n1 | ? | 10µM* | ? | -98.0* | 6.31µM* | 14.1µM*
O=C(/C=C/c1ccccc1)C1C(=O)c2ccccc2C1=O | -6.9% | ? | 6.5% | -9.3 | 8.6% | -18.4%
CCC(=O)N1CCc2cc(Br)cc(S(=O)(=O)CCC(=O)N(CC)Cc3ccccc3)c21 | -12.2% | . | -9.6%[46.1 µM] | -12.9 | 16.3%[46.1 µM] | -4.1%
CC(C)(C)OC(=O)N1CCC(c2c(C(=O)NCCN3CCOCC3)cnn2-c2ccccc2)CC1 | ? | . | 1.4%[46.1 µM] | 0.0 | . | ?
O=C(Nc1cc2c(cc1C(=O)c1ccc(Br)cc1)OCCO2)c1ccc(Cl)cc1 | ? | . | -13.0%[46.1 µM] | -39.8 | . | ?
CN(C)c1ccc(CN(CC2CCCO2)C(=O)COc2ccc(Cl)cc2)cc1 (stereo not drawn) | -11.8% | . | ? | -31.9 | ? | -10.0%
CC(=O)c1ccc(N2CCN(C(=O)C3CCN(S(=O)(=O)c4c(C)noc4/C=C/c4ccc(C)cc4)CC3)CC2)cc1 | -15.2% | . | -1.4%[46.1 µM] | -23.7 | . | -22.4%
CN(/C=C/c1c([N+](=O)[O-])c(=O)n(C)c(=O)n1C)c1ccccc1 | -2.0% | 13.4% | -2.2% | -27.7 | -15.8%[46.1 µM] | 3.0%
Cc1ccc(C(C)NC(=S)NC2CCCCC2)c(C)c1 (stereo not drawn) | . | ? | . | -77.7* | . | .
Cc1ccc2[nH]c3c(NCc4ccccc4)ncnc3c2c1 | . | 7.94µM* | . | ? | . | .
COc1ccc(/C=N/n2cnnc2SCc2ccc(OC)cc2)cc1 | -15.3% | -7.2% | 2.51µM* | -24.7 | -13.0% | -17.0%[1.46 µM]
Cc1cc(C)cc(Cn2c(C)c(C(=O)N(C)Cc3ccc(F)cc3)sc2=O)c1 | 0.7% | . | . | -15.2 | . | 26.8%
CCC1(C2CCN(C(=O)c3ccc(C)c(C)c3)CC2)NC(=O)N(CCc2scnc2C)C1=O (stereo not drawn) | -6.5% | . | . | . | . | i
N=c1ccn(Cc2ccc(Cl)c(Cl)c2)cc1 | ? | 3.55µM* | -29.3% | -97.1* | ? | .
SMILES | Vaccinia Venus | HCV inhibitor | Lassa entry inh | HCMV inh | MARV entry inh | Vaccinia mCherry
O=S(=O)(c1ccccc1)N1CCN(c2nc(-c3cccnc3)nc3ccccc23)CC1 | -10.1% | ? | 13.7% | 1.6 | -8.1%[46.1 µM] | -13.8%
C/C1=C/CCCc2cc(OS(=O)(=O)C(F)(F)F)ccc2OCC1 | . | . | . | -4.5 | . | .
COC(=O)CC1c2ccccc2C=C(/C=C/c2ccc3c(c2)OCO3)N1C(=O)OC (stereo not drawn) | . | . | . | . | -18.2%[14.2 µM] | .
CC(C)c1c(C(=O)N(C)Cc2cccc3ncccc23)cnn1-c1nccc(-c2ccco2)n1 | -28.8% | . | . | . | . | ?
Cn1nnnc1SCC(=O)Nc1nc2c(s1)CCCC2 | -14.6% | -3.4% | -6.7% | 106.9 | ? | -1.2%
CC1CCN(C(=O)c2cc3c(=O)n(C)c4cc(Cl)ccc4c3s2)CC1 | -3.4% | . | 1.3%[46.1 µM] | 15.1 | ? | -8.4%
CC(C)(CO)N=C1NS(=O)(=O)c2cc([N+](=O)[O-])ccc21 | -23.1% | ? | ? | -7.1 | -11.6% | i
CCOC(=O)N1CCN(c2ccc(S(=O)(=O)N(Cc3ccccc3)Cc3ccccc3)cn2)CC1 | -10.0% | ? | -26.2% | -90.3* | ? | .
Cc1ccc(-c2csc3ncnc(NCCN4CCOCC4)c23)cc1 | -17.9% | ? | ? | -70.3* | 11.2µM* | -22.9%
CC1CCCN(S(=O)(=O)c2ccc(NC(=O)CNC3CCCC3)cc2)C1 (stereo not drawn) | -9.7% | -10.9% | -0.8% | ? | ? | -12.2%
C=CCn1c(SCC(=O)NCc2ccco2)nnc1-c1cccc(N(C)C)c1 | -20.2% | . | . | . | . | -14.0%
CCC(CC)C(=O)Nc1c(C(=O)N2CCN(c3ccccc3)CC2)oc2ccccc12 | -17.3% | 2.6% | ? | -78.9*! | ? | -24.0%
O=C(Nc1ccc(Cl)cn1)c1ccc(Oc2ccccc2)cc1 | -24.8% | ? | ? | 38.9 | ? | i
CC(=O)c1cccc(NC(=O)c2cc3nc(-c4ccc(Br)cc4)cc(C(F)(F)F)n3n2)c1 | ? | . | 10.0%[46.1 µM] | -4.9 | . | 12.6µM*
